Laboratory results from PubChem BioAssay.
Where “and” joins values, the source holds several entries; their conditions need not be identical. Identical values can stand only once. Calls of active or inactive are those of the source. Unless noted, the rule behind the calls is not given here.

Legend:
[1] = tested on: Wnt5a (protein binding on small-molecule microarray); assay: Wnt5a binders on small-molecule microarray, primary screen, biophysical, 635/667 nm fluorescence (AID 1142); details: 635 nm fluorescence, higher = more signal;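 note: fluorescence read at 667 nm with signal to noise per printed feature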
[2] = cell viability in Huh7 cells, primary screen, cytotoxicity control for HCV replication inhibitor project, CellTiter-Glo luminescence, basal, 48 h (AID 1143); details: Huh7 HCV replicon, higher = more signal, called active from +8 up or from −8 down;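 note: Huh7 hepatoma cells carrying a hepatitis C replication reporter with no stimulus; test concentration not given here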
[3] = P. aeruginosa biofilm formation inhibitors, primary screen, PAO1 strain, BacTiter-Glo luminescence, LB-PBS (AID 1144); details: 12 h, higher = more signal
[4] = CREB reporter modulators without forskolin, primary screen, cell-based, PC12, CRE-LacZ reporter, unstimulated (AID 1145); details: no forskolin, luminescence, 4.5 h, higher = more signal, called active from +8 up or from −8 down
[5] = CREB reporter modulators under forskolin, primary screen, cell-based, PC12, CRE-LacZ reporter, forskolin-stimulated (AID 1146); details: luminescence, 4.5 h, higher = more signal, called active from +8 up or from −8 down;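 note: PC12 cells with 6xCRE LacZ reporter stimulated by forskolin 10 µM; beta-galactosidase reporter signal reflecting CREB driven transcription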
[6] = molecular target: Streptavidin (Streptomyces avidinii) (UniProt P22629); assay: streptavidin binders on small-molecule microarray, primary screen, artefact control for SMM compound annotation, biophysical, 635/667 nm fluorescence (AID 1147); details: streptavidin binding, higher = more signal;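 note: signal reflects streptavidin binding to arrayed compounds as a control protein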
[7] = small-molecule binders of probe aInhba, primary screen, biochemical, small-molecule microarray, 635/667 nm fluorescence (AID 1148); details: higher = more signal;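 note: score merges 667nm spot fluorescence with signal-to-noise for antibody binding to printed compounds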
Torsin-1A (Homo sapiens) [8] = molecular target: Torsin-1A (Homo sapiens) (UniProt O14656); assay: torsin A binders from cell lysate, primary screen, small-molecule microarray, wild-type, 635/667 nm (AID 1149); details: COS7 hTOR1A-WT lysate, 635 nm fluorescence, higher = more signal
Torsin-1A (Homo sapiens) [9] = molecular target: Torsin-1A (Homo sapiens) (UniProt O14656); assay: small-molecule binders of mutant TOR1A in lysate, primary screen, cell lysate, small-molecule microarray, COS7 lysate, 635/667 nm fluorescence (AID 1150); details: COS7 hTOR1A mutant lysate, 635 nm fluorescence, higher = more signal;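 note: score pools 667 nm emission and signal to noise measuring lysate protein binding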
[10] = tested on: Sonic hedgehog protein (Shh); assay: small-molecule binders of Shh protein, primary screen, biochemical, small-molecule microarray, 635/667 nm fluorescence (AID 1151); details: small-molecule microarray binding, 635 nm fluorescence; higher = more signal;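 note: Shh protein binding to compounds spotted on small-molecule microarray slides; score combines spot fluorescence intensity with signal-to-noise across triplicate slides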

Torsin-1A (Homo sapiens), sequence (O14656 whole entry, looked up): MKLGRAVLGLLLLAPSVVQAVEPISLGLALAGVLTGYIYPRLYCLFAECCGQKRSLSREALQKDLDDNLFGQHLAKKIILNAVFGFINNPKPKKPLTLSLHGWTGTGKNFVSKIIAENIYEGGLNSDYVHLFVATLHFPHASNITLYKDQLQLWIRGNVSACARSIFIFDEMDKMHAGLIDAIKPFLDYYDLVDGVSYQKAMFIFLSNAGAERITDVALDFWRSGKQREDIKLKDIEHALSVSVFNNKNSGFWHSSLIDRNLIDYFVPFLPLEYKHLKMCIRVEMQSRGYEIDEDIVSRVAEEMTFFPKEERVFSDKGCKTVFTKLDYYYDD
Streptavidin (Streptomyces avidinii), sequence (P22629 whole entry, looked up): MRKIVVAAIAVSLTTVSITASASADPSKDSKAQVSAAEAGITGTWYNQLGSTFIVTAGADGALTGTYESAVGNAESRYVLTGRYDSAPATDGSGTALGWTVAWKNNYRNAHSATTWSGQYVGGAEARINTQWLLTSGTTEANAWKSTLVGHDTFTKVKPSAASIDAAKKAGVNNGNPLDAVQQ

Structure (SMILES)	composite z-score [1]	z-score [2]	z-score [3]	z-score [4]	z-score [5]	composite z-score [6]	composite z-score [7]	composite z-score (Torsin-1A (Homo sapiens) [8])	composite z-score (Torsin-1A (Homo sapiens) [9])	composite z-score [10]
CO[C@@H]1COC(=O)CC=C[C@H](C)[C@@H](NS(=O)(=O)c2ccc(C)cc2)COC(=O)CC=C[C@@H]1C	0.123 and 0.0913	-0.142 (inactive) and -0.867 (inactive)	-0.675 (inactive) and -1.19 (inactive)	-0.743 (inactive) and 0.42 (inactive)	-0.881 (inactive) and 0.764 (inactive)	0.167 and 0.162	-0.159 and -0.179	0.318 and 2.3	0.505 and 1.55	1.43 and 2.1
C=CCN(C(=O)C(c1cccs1)N(C(=O)/C=C\C(=O)O)c1ccc(CCO)cc1)c1ccc(OC)cc1 (centres undefined)	-1.21 and -1.14	0.369 (inactive) and 0.0408 (inactive)	-2.25 (inactive) and -0.545 (inactive)	-0.358 (inactive) and 0.463 (inactive)	-0.308 (inactive) and 0.311 (inactive)	-1.31 and -0.93	-0.257 and -0.203	-3.35 and -2.12	0.425 and -1.7	-1.17 and -0.672
C=CC[C@@H](O)c1ccc(O)c(F)c1	-0.54 and -0.38	0.504 (inactive) and -1.51 (inactive)	-0.222 (inactive)	-0.403 (inactive) and 0.0632 (inactive)	0.347 (inactive) and -1.46 (inactive)	-1.6 and -1.65	-0.327 and -0.157	-1.73 and -0.874	0.565 and -0.383	-0.97 and 0.89
C=CCN(C(=O)C1N(C(C)(C)CO)C(=O)C2C(C(=O)O)C3C=CC21O3)C(C)(C)C (centres undefined)	-1.52 and -0.697	-0.037 (inactive) and -0.67 (inactive)	1.58 (inactive) and 1.05 (inactive)	0.471 (inactive) and 0.996 (inactive)	0.0027 (inactive) and -0.21 (inactive)	-1.86 and -1.52	-0.271 and -0.302	-3.46 and 0.256	-2.89 and 0.829	-2.51 and -1.85
C[C@@H](ON=C1[C@H]2CCn3c(=O)n(-c4ccccc4)c(=O)n3[C@H]2[C@H](O)[C@@H]2O[C@H]12)c1cn([C@H](CO)Cc2ccccc2)nn1	-0.174	1.13 (inactive)	0.867 (inactive)	-0.157 (inactive)	1.45 (inactive)	0.0375	-0.0313	0.185	0.199	0.403
C=CCN(CCCC)C(=O)C(c1cccs1)N(CCOCCO)C(=O)/C=C\C(=O)O (centres undefined)	-0.582 and -0.146	-0.259 (inactive) and -0.0074 (inactive)	-0.801 (inactive) and -0.86 (inactive)	-0.891 (inactive) and 0.0564 (inactive)	-0.43 (inactive) and -0.359 (inactive)	-0.915 and -0.578	-0.0313 and -0.0791	-0.289 and 0.536	1.73 and -0.144	-0.127 and -0.197
C=CCN(CCCCC)C(=O)C(c1cccs1)N(C(=O)/C=C\C(=O)O)c1ccc(CCO)cc1 (centres undefined)	-0.909 and -0.947	0.162 (inactive) and 0.193 (inactive)	0.0224 (inactive) and -0.188 (inactive)	0.459 (inactive) and 0.597 (inactive)	-0.343 (inactive) and -0.244 (inactive)	-1.72 and -1.16	-0.331 and -0.0021	-2.38 and -1.69	-1.96 and -1.51	-0.975 and -0.587
CO[C@@H]1C=CCC(=O)N2CCC[C@H]2C(=O)OC[C@H](C)C(=O)OC[C@H]1C	-0.0492	0.0002 (inactive)	-0.789 (inactive)	-0.113 (inactive)	-0.192 (inactive)	-0.69	-0.186	0.772	1.63	1.64
C=C[C@@H](OC)[C@H](O)c1ccc(OC)c(O)c1	0.192 and -0.0615	-0.825 (inactive) and 1.07 (inactive)	0.729 (inactive)	0.441 (inactive) and -0.142 (inactive)	0.0793 (inactive) and -1.37 (inactive)	-0.964 and -1.77	-0.281 and -0.306	0.059 and -0.285	-0.242 and -0.089	0.439 and -0.117
CO[C@@H]1COC(=O)[C@H](Cc2ccccc2)NC(=O)CC=C[C@@H](C)[C@H](OC)COC(=O)[C@@H](C)NC(=O)CC=C[C@H]1C	-0.21 and 0.189	-0.656 (inactive) and -1.53 (inactive)	–	0.345 (inactive) and -0.39 (inactive)	-0.95 (inactive) and -1.65 (inactive)	-0.0436 and -0.304	-0.0986 and -0.319	1.37 and 0.668	0.671 and 0.335	2.07 and 1.98
C[C@@H]1CN2[C@@H](CC[C@@H](C)[C@@H]2c2ccc(Br)cc2)C(=O)O1	-0.174 and -0.0451	0.482 (inactive) and -0.656 (inactive)	0.259 (inactive) and -1.1 (inactive)	0.74 (inactive) and 2 (inactive)	0.667 (inactive) and 0.0918 (inactive)	-0.404 and -0.145	-0.193 and 0.0506	-0.467 and 0.111	0.0914 and 0.0837	0.486 and 0.218
CC(CO)N1C(=O)[C@@H]2C3C(=O)OCCC=C[C@H]3OC23C=CCN(C(C)(C)C)C(=O)[C@@H]13 (some centres undefined)	-0.221 and 0.386	1.18 (inactive) and -0.0534 (inactive)	1.02 (inactive) and 1.16 (inactive)	-0.0859 (inactive) and -0.903 (inactive)	-0.596 (inactive) and 0.158 (inactive)	-1.5 and -0.476	-0.206 and 0.188	-0.0147 and 0.756	-0.0948 and 0.346	0.0735 and 0.915
COC(=O)C1=C(C)N(Cc2ccccc2)[C@]23O[C@](C(=O)OC)(C(=O)N2[C@@H]1c1ccccc1)[C@@H](c1ccccc1)[C@@H]3C(=O)c1ccccc1	0.216 and 0.0881	-3.24 (inactive) and 0.14 (inactive)	-0.137 (inactive)	0.751 (inactive) and 0.29 (inactive)	-1.08 (inactive) and -0.186 (inactive)	0.454 and 0.377	-0.0736 and -0.119	0.388 and 0.241	0.392 and 0.308	0.229 and 0.599
C=CCN(CCCCC)C(=O)C(c1cccs1)N(CCOCCO)C(=O)/C=C\C(=O)O (centres undefined)	-0.845 and -0.857	-0.103 (inactive) and -0.0586 (inactive)	-1 (inactive) and -1.11 (inactive)	-0.0778 (inactive) and -0.35 (inactive)	0.941 (inactive) and -0.947 (inactive)	-0.986 and -1.14	-0.312 and -0.204	-2.06 and -2.03	-1.74 and -2.07	-0.556 and -0.586
CC(C)=CCCC(C)=CCON=C1C[C@@H](O)[C@@H](O)[C@@H]2[C@@H]3C(=O)N([C@@H](C)c4ccccc4)C(=O)[C@@H]3CC[C@H]12	0.111	-3.97 (inactive)	1.09 (inactive)	-0.295 (inactive)	-0.323 (inactive)	0.0138	-0.233	0.594	0.26	1.18
CC(CO)N1C(=O)[C@@H]2C3C(=O)OCCC=C[C@H]3OC23C=CCN(CCN2CCOCC2)C(=O)[C@@H]13 (some centres undefined)	-0.0538 and 0.351	-0.0826 (inactive) and 0.0065 (inactive)	0.129 (inactive) and 0.971 (inactive)	0.317 (inactive) and -0.492 (inactive)	0.643 (inactive) and 0.22 (inactive)	-0.0427 and 1.12	-0.0719 and 0.0053	-0.674 and 0.148	-0.198 and 0.276	0.521 and 0.746
CCOC(=O)C[C@H]1[C@H](OC(=O)c2ccccc2-c2ccccc2)[C@@H](NC(=O)Cc2ccc(OC)cc2)c2cc(OCCCO)ccc2N1C(=O)c1ccc2ccccc2n1	0.0561 and 0.261	-0.319 (inactive) and 0.66 (inactive)	-0.568 (inactive)	7.64 (inactive) and -1.13 (inactive)	-0.809 (inactive) and -0.751 (inactive)	0.241 and 0.27	0.0543 and 0.168	0.0122 and -0.0425	0.19 and 0.686	0.207 and 0.3
CC(CO)N1C(=O)[C@@H]2C3C(=O)OCCC=C[C@H]3OC23C=CCN(Cc2ccccc2)C(=O)[C@@H]13 (some centres undefined)	-0.238 and -0.381	-0.783 (inactive) and 0.124 (inactive)	2.42 (inactive) and 0.328 (inactive)	0.321 (inactive) and 0.195 (inactive)	-0.937 (inactive) and -0.56 (inactive)	-0.422 and -0.768	-0.128 and -0.0762	-0.773 and 0.447	1.55 and 1.17	-0.525 and 0.901
CCOC(=O)[C@H](Cc1ccccc1)NC(=O)CCC1CC(OC(=O)NCc2cccc3ccccc23)CC2(CCCC(COC(=O)NCCCN3CCCC3=O)O2)O1 (some centres undefined)	0.0828	-0.486 (inactive)	-1.02 (inactive)	-0.072 (inactive)	0.309 (inactive)	0.609	-0.154	0.0655	0.327	0.63
